Source: the supplement of paper PMC10849652
The full data set covers some 7,900 targets. This sample favours those with a hit. About 0.6% of all pairs of compound and target were hits.

What was measured:
Assay in all cases: log2 fold change, soluble protein after heating vs DMSO (PISA); higher = thermal stabilisation; K562 cells, 10 uM, 30 min; active = over 0.2 and 3.5 SD of the protein, either way, in both replicates (recomputed)
[1] = compound: NC(=O)Nc1cc(-c2cccc(F)c2)sc1C(=O)N[C@H]1CCCNC1
How it was run: (§1)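 K562 cells (2×10^6 cells/mL) were treated with 10 μM compound for 30 min, and aliquots were heated for 3 min over 48°C-58°C. Pooled aliquots were extracted in PBS with 0.5% NP-40 at 4°C, and the supernatant after 21,000xg for 90 min was measured by TMTpro 16plex LC-MS/MS with channel sums equalised. Reported thermal stability, relative to control samples and from duplicates, is a log2 fold change.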

[2] = compound: NC(=O)c1cnc(N[C@@H]2CCCC[C@@H]2N)nc1Nc1cccc(-n2nccn2)c1
How it was run: as §1

[3] = compound: NC1(c2ccc(-c3nc4ccn5c(=O)[nH]nc5c4cc3-c3ccccc3)cc2)CCC1
How it was run: as §1

[4] = compound: NCC(=O)Nc1ccc(-n2nc(C(F)(F)F)cc2-c2ccc3c(ccc4ccccc43)c2)cc1
How it was run: as §1

entinostat = compound: Nc1ccccc1NC(=O)c1ccc(CNC(=O)OCc2cccnc2)cc1 [entinostat]
How it was run: as §1

vorinostat = compound: O=C(CCCCCCC(=O)Nc1ccccc1)NO [vorinostat]
How it was run: as §1

citarinostat = compound: O=C(CCCCCCNC(=O)c1cnc(N(c2ccccc2)c2ccccc2Cl)nc1)NO [citarinostat]
How it was run: as §1

silmitasertib = compound: O=C(O)c1ccc2c(c1)nc(Nc1cccc(Cl)c1)c1ccncc12 [silmitasertib]
How it was run: as §1

[5] = compound: O=C1NC(=O)C(c2cnc3ccccn23)=C1c1cn2c3c(cc(F)cc13)CN(C(=O)N1CCCCC1)CC2
How it was run: as §1

[6] = compound: c1cc(OCCN2CCCCC2)cc(-c2n[nH]c3ccc(-c4nnc[nH]4)cc23)c1
How it was run: as §1

Measured: log2 fold change

MRPL34 (UniProt Q9BQ48)
inactive: [1] 0.02 | [2] 0.018 | [3] 0.045 | [4] 0.095 | entinostat -0.041 | vorinostat 0.035 | citarinostat 0.004 | silmitasertib 0.053 | [5] 0.09 | [6] -0.175

NDFIP1 (UniProt Q9BT67)
inactive: [1] 0.104 | [2] -0.16 | [3] -0.029 | [4] -0.249 | entinostat -0.291 | vorinostat -0.051 | citarinostat 0.025 | silmitasertib 0.27 | [5] 0.352 | [6] 0.007

NDUFA7 (UniProt O95182)
inactive: [1] 0.019 | [2] 0.005 | [3] -0.108 | [4] -0.059 | entinostat 0 | vorinostat 0.012 | citarinostat 0.008 | silmitasertib -0.037 | [5] -0.047 | [6] -0.039

MOV10 (UniProt Q9HCE1)
inactive: [1] 0.007 | [2] 0.031 | [3] 0.178 | [4] 0.018 | entinostat 0.016 | vorinostat -0.02 | citarinostat -0.054 | silmitasertib 0.133 | [5] 0.187 | [6] -0.164

NGLY1 (UniProt Q96IV0)
Sequence of UniProt Q96IV0 (Q96IV0 whole entry, looked up): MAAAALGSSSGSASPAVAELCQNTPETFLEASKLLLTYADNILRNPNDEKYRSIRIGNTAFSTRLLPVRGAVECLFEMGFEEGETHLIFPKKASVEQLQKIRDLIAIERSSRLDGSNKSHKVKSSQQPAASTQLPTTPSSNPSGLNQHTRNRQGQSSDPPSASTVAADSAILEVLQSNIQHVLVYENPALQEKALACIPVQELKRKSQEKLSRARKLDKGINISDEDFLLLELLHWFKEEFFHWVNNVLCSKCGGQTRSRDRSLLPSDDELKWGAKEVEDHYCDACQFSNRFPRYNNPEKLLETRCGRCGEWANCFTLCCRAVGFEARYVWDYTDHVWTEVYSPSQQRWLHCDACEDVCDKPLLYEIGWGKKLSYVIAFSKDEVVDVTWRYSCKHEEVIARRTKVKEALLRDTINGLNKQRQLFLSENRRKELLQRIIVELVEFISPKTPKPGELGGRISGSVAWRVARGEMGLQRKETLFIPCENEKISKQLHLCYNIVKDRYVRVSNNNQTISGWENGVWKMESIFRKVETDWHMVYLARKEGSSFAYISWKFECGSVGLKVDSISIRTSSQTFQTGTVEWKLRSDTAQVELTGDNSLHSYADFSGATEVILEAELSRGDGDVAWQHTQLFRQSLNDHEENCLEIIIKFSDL
inactive: [1] -0.073 | [2] 0.059 | [3] -0.151 | [4] -0.109 | entinostat 0.025 | vorinostat 0.008 | citarinostat 0.079 | silmitasertib 0.079 | [5] 0.059 | [6] -0.059

OXA1L (UniProt Q15070)
inactive: [1] 0.019 | [2] -0.021 | [3] -0.04 | [4] -0.025 | entinostat -0.021 | vorinostat 0.005 | citarinostat 0.017 | silmitasertib 0.02 | [5] -0.038 | [6] 0.113

NSDHL (UniProt Q15738)
inactive: [1] -0.14 | [2] -0.061 | [3] 0.11 | [4] -0.033 | entinostat -0.018 | vorinostat -0.04 | citarinostat 0.023 | silmitasertib -0.023 | [5] -0.027 | [6] 0.02

MRPL46 (UniProt Q9H2W6)
inactive: [1] -0.067 | [2] 0.009 | [3] 0.023 | [4] -0.014 | entinostat -0.003 | vorinostat 0.011 | citarinostat 0.007 | silmitasertib 0.005 | [5] 0.028 | [6] -0.062

MRPL50 (UniProt Q8N5N7)
inactive: [1] 0.024 | [2] 0.154 | [3] 0.035 | [4] 0.074 | entinostat 0.059 | vorinostat -0.102 | citarinostat 0.051 | silmitasertib 0.006 | [5] -0.078 | [6] -0.078

NIPSNAP2 (UniProt O75323)
inactive: [1] -0.084 | [2] -0.047 | [3] -0.004 | [4] -0.033 | entinostat 0.027 | vorinostat -0.016 | citarinostat -0.021 | silmitasertib -0.039 | [5] -0.179 | [6] 0.023

MRPS6 (UniProt P82932)
inactive: [1] 0.023 | [2] 0.009 | [3] -0.133 | [4] 0.003 | entinostat 0.03 | vorinostat 0.108 | citarinostat 0.079 | silmitasertib -0.036 | [5] -0.042 | [6] -0.031

NAA38 isoform 2 (UniProt Q9BRA0)
inactive: [1] -0.064 | [2] -0.029 | [3] -0.105 | [4] 0.026 | entinostat -0.009 | vorinostat -0.041 | citarinostat -0.152 | silmitasertib 0.017 | [5] 0.038 | [6] -0.264

OPA1 isoform 2 (UniProt O60313)
inactive: [1] -0.046 | [2] -0.054 | [3] -0.165 | [4] -0.072 | entinostat 0.024 | vorinostat 0.033 | citarinostat 0.05 | silmitasertib -0.027 | [5] -0.033 | [6] -0.048

MRPS26 (UniProt Q9BYN8)
inactive: [1] -0.067 | [2] -0.022 | [3] -0.088 | [4] 0.092 | entinostat 0.022 | vorinostat 0.171 | citarinostat -0.04 | silmitasertib -0.044 | [5] -0.039 | [6] 0

MRPS24 (UniProt Q96EL2)
inactive: [1] -0.015 | [2] -0.016 | [3] -0.021 | [4] -0.086 | entinostat 0.001 | vorinostat 0.04 | citarinostat -0.053 | silmitasertib -0.096 | [5] -0.074 | [6] -0.105

NOSIP (UniProt Q9Y314)
Sequence of UniProt Q9Y314 (Q9Y314 whole entry, looked up): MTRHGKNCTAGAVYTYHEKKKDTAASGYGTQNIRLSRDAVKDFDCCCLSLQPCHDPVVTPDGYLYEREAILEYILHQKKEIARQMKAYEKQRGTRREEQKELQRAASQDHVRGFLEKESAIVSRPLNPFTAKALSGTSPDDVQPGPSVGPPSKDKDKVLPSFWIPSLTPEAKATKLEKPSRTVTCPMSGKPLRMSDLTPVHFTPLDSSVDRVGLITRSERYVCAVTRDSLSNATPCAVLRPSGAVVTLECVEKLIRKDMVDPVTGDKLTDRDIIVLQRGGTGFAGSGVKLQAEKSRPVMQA
inactive: [1] 0 | [2] -0.004 | [3] -0.095 | [4] -0.121 | entinostat 0.16 | vorinostat 0.163 | citarinostat 0.136 | silmitasertib 0.082 | [5] -0.095 | [6] 0.019

MYH11 isoform 2 (UniProt P35749)
inactive: [1] 0.056 | [2] 0.018 | [3] -0.017 | [4] 0.046 | entinostat 0.015 | vorinostat 0.121 | citarinostat 0.027 | silmitasertib -0.003 | [5] -0.009 | [6] -0.034

PACS1 (UniProt Q6VY07)
Sequence of UniProt Q6VY07 (Q6VY07 whole entry, looked up): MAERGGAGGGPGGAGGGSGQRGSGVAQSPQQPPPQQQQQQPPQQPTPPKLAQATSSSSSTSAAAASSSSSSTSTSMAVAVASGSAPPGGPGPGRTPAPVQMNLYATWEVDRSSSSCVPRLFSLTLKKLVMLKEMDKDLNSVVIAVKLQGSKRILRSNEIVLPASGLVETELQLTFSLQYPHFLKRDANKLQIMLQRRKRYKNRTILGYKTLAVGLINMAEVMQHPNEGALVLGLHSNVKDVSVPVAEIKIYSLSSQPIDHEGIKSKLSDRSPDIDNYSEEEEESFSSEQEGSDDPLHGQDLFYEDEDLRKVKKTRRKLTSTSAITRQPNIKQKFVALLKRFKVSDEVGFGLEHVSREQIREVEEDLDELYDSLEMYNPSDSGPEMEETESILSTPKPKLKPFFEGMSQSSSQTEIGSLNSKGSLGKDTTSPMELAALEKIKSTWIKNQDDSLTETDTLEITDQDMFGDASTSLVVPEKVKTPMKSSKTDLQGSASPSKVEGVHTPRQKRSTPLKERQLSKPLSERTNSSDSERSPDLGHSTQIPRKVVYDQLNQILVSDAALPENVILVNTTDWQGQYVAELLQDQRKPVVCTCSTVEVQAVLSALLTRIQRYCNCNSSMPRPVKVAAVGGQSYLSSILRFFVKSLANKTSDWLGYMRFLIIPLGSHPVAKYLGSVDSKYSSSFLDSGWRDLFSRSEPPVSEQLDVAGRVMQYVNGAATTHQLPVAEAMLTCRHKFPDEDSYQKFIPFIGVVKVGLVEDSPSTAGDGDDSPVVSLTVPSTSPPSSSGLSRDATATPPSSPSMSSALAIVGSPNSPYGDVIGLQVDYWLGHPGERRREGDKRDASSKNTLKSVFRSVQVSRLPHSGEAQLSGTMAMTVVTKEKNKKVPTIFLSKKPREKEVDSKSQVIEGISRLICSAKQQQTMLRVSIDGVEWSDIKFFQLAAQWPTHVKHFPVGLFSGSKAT
inactive: [1] 0 | [2] 0.041 | [3] -0.081 | [4] -0.01 | entinostat 0.004 | vorinostat 0.022 | citarinostat -0.012 | silmitasertib -0.074 | [5] 0.062 | [6] -0.113

MON1B (UniProt Q7L1V2)
active: [3] -0.312
inactive: [1] 0.015 | [2] -0.045 | [4] -0.053 | entinostat -0.018 | vorinostat -0.001 | citarinostat 0.056 | silmitasertib 0.032 | [5] 0.052 | [6] -0.081

MRPS22 (UniProt P82650)
inactive: [1] -0.008 | [2] 0.031 | [3] -0.098 | [4] 0.006 | entinostat 0.027 | vorinostat 0.131 | citarinostat 0.035 | silmitasertib -0.071 | [5] -0.069 | [6] -0.006

NFATC3 (UniProt Q12968)
Sequence of UniProt Q12968 (Q12968 whole entry, looked up): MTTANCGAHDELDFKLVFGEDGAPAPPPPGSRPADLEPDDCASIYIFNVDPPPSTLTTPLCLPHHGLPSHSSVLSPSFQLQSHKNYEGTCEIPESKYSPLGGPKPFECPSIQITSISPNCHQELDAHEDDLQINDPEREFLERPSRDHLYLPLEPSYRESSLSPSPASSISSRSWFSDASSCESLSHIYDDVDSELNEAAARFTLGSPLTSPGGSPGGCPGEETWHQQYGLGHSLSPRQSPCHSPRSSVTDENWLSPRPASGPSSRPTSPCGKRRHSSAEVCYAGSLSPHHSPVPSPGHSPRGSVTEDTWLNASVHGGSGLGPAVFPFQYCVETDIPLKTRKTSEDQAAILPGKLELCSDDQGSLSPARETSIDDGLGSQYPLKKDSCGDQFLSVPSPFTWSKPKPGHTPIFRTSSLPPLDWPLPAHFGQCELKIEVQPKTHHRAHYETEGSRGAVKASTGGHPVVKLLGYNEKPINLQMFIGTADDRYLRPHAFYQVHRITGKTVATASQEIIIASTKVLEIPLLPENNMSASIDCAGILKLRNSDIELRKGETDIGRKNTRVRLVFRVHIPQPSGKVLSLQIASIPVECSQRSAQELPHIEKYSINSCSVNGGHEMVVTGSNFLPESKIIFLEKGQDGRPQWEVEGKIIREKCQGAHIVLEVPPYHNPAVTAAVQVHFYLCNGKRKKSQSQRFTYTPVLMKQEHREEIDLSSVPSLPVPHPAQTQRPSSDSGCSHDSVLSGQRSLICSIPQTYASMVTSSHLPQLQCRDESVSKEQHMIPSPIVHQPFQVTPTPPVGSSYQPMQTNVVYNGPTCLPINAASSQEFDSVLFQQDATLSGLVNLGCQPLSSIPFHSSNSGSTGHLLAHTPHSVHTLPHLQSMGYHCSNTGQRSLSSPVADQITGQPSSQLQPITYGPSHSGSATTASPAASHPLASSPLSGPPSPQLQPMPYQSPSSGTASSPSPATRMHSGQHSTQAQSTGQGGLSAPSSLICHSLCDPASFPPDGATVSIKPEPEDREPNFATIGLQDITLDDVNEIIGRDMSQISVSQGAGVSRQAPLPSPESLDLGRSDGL
inactive: [1] -0.15 | [2] -0.137 | [3] 0.034 | [4] 0.007 | entinostat 0.107 | vorinostat 0.045 | citarinostat -0.101 | silmitasertib 0.118 | [5] -0.267 | [6] -0.225

NNT (UniProt Q13423)
inactive: [1] -0.007 | [2] -0.037 | [3] -0.062 | [4] -0.029 | entinostat 0.006 | vorinostat 0.025 | citarinostat 0.018 | silmitasertib -0.027 | [5] -0.041 | [6] 0.024

MRPS5 (UniProt P82675)
inactive: [1] 0.009 | [2] 0.034 | [3] -0.057 | [4] 0.013 | entinostat 0 | vorinostat 0.125 | citarinostat 0.023 | silmitasertib -0.043 | [5] -0.039 | [6] -0.018

NDUFS4 (UniProt O43181)
inactive: [1] -0.015 | [2] 0.026 | [3] 0.005 | [4] 0.053 | entinostat -0.095 | vorinostat -0.058 | citarinostat -0.069 | silmitasertib 0.03 | [5] 0.007 | [6] -0.039

NCOR1 (UniProt O75376)
inactive: [1] 0.096 | [2] -0.057 | [3] -0.005 | [4] -0.072 | entinostat 0.007 | vorinostat -0.059 | citarinostat -0.028 | silmitasertib 0.001 | [5] -0.044 | [6] -0.024

NCAPH (UniProt Q15003)
inactive: [1] -0.086 | [2] -0.036 | [3] -0.092 | [4] -0.043 | entinostat 0.038 | vorinostat 0.029 | citarinostat 0.029 | silmitasertib 0.098 | [5] 0 | [6] -0.009

NRF1 isoform 4 (UniProt Q16656)
inactive: [1] 0.021 | [2] -0.088 | [3] -0.129 | [4] -0.037 | entinostat 0.056 | vorinostat 0.047 | citarinostat 0.039 | silmitasertib -0.02 | [5] -0.064 | [6] 0.04

MORF4L2 (UniProt Q15014)
Sequence of UniProt Q15014 (Q15014 whole entry, looked up): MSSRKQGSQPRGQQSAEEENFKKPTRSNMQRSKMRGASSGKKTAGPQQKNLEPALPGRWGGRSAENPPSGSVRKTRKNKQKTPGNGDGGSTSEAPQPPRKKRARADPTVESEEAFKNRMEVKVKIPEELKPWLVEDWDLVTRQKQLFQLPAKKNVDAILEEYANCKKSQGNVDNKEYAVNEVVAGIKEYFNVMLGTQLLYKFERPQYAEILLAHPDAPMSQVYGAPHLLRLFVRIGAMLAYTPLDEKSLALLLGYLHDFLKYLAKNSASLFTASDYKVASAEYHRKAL
inactive: [1] 0.021 | [2] 0.047 | [3] 0.123 | [4] 0.027 | entinostat -0.066 | vorinostat 0.04 | citarinostat -0.044 | silmitasertib 0.087 | [5] 0.04 | [6] -0.121

OSBPL8 (UniProt Q9BZF1)
Sequence of UniProt Q9BZF1 (Q9BZF1 whole entry, looked up): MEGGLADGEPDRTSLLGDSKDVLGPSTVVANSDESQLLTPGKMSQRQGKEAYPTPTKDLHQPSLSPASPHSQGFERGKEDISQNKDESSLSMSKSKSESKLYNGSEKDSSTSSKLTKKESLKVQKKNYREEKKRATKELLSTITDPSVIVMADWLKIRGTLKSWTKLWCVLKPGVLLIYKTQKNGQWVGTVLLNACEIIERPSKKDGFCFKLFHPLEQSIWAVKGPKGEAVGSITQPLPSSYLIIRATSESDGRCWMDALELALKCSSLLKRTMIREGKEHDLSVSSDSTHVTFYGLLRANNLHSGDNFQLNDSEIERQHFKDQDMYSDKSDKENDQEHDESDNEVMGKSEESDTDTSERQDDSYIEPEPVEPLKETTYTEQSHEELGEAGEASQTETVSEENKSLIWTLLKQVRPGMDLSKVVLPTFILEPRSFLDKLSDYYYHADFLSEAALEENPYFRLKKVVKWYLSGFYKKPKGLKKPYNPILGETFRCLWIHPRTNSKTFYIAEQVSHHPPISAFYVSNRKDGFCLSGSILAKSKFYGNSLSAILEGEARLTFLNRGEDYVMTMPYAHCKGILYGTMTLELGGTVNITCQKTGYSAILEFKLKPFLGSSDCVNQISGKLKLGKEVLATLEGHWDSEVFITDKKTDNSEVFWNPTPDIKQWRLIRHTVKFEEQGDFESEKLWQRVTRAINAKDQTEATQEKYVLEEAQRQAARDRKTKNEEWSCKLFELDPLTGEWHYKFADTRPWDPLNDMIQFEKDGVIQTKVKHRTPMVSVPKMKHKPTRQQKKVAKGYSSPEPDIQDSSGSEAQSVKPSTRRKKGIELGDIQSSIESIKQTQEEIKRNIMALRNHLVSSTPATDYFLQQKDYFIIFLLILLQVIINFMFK
inactive: [1] -0.06 | [2] -0.03 | [3] 0.063 | [4] 0.042 | entinostat 0.012 | vorinostat 0.049 | citarinostat 0.005 | silmitasertib 0 | [5] 0.079 | [6] -0.129

MSL1 (UniProt Q68DK7)
Sequence of UniProt Q68DK7 (Q68DK7 whole entry, looked up): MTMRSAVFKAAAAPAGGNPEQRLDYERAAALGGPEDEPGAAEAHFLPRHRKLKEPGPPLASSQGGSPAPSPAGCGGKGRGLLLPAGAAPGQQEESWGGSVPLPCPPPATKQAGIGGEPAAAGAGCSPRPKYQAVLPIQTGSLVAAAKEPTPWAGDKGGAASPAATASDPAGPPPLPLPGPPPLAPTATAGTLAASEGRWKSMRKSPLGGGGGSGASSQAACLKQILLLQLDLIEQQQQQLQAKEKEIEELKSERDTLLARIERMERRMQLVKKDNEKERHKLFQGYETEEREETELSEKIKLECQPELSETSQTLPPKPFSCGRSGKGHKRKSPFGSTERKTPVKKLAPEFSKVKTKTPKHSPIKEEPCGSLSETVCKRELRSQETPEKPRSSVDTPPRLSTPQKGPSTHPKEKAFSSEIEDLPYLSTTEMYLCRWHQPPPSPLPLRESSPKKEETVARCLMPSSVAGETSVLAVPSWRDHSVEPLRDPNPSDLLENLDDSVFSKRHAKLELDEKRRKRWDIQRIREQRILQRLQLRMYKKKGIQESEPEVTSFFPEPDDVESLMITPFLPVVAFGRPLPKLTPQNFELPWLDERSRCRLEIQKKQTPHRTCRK
inactive: [1] -0.032 | [2] -0.085 | [3] -0.024 | [4] -0.036 | entinostat 0.016 | vorinostat 0.104 | citarinostat 0.047 | silmitasertib -0.152 | [5] -0.153 | [6] 0.017

MRPS15 (UniProt P82914)
inactive: [1] 0.039 | [2] 0.06 | [3] -0.057 | [4] 0.119 | entinostat 0.072 | vorinostat 0.077 | citarinostat 0.028 | silmitasertib -0.114 | [5] 0.085 | [6] -0.031

NNMT (UniProt P40261)
Sequence of UniProt P40261 (P40261 whole entry, looked up): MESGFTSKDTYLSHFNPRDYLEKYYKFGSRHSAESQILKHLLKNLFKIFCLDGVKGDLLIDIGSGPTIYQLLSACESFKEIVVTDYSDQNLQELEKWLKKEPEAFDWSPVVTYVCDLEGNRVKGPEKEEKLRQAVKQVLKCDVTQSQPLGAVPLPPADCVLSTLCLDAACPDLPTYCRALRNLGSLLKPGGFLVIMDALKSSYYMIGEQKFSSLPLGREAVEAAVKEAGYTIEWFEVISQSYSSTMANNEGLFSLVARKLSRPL
inactive: [1] 0.013 | [2] -0.04 | [3] -0.179 | [4] -0.037 | entinostat -0.056 | vorinostat 0.128 | citarinostat -0.023 | silmitasertib 0.013 | [5] -0.042 | [6] 0.139

NAPG (UniProt Q99747)
inactive: [1] -0.027 | [2] -0.087 | [3] -0.085 | [4] -0.094 | entinostat 0.102 | vorinostat 0.117 | citarinostat 0.075 | silmitasertib 0.032 | [5] -0.029 | [6] -0.017

NELFB isoform 2 (UniProt Q8WX92)
inactive: [1] -0.021 | [2] -0.016 | [3] -0.074 | [4] -0.107 | entinostat 0.062 | vorinostat 0.059 | citarinostat 0.102 | silmitasertib 0.021 | [5] -0.086 | [6] -0.001
